Experimental data published in PubChem BioAssay (NCI).
Compounds without any hit were thinned out: in the full panel of roughly 79,000, 15% have a hit. The source made the active and inactive calls. Rule as the data show it: active = growth inhibition above about 70%; inactive = the rest.

What was measured:
[1] = NCI Yeast Anticancer Drug Screen. Data for the rad52 strain (AID 147);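 also: 0% = growth of vehicle-treated control cultures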; conditions: S. cerevisiae rad52 mutant growth inhibition, stronger effect = higher value
In short: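 DNA repair-defective yeast; compound exposure; growth scored against vehicle controls.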

[2] = NCI Yeast Anticancer Drug Screen. Data for the wt1 strain (AID 149);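 also: 0% = growth of vehicle-treated wt1 cultures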; conditions: S. cerevisiae wt1 strain (SPY 50644) growth inhibition, stronger effect = higher value
In short: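 Readout: yeast growth inhibition, normalised to vehicle controls, in the wt1 strain exposed to test compounds.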

[3] = NCI Yeast Anticancer Drug Screen. Data for the rad50EPP+ strain (AID 151);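 also: 0% = growth of vehicle-treated control cultures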; conditions: S. cerevisiae rad50 mutant strain, stronger effect = higher value
In short: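 rad50EPP+ yeast treated with test compounds. Readout: growth vs vehicle control.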

[4] = NCI Yeast Anticancer Drug Screen. Data for the mgt1 strain (AID 153); conditions: S. cerevisiae mgt1 mutant growth inhibition, stronger effect = higher value
In short: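 Growth inhibition relative to vehicle controls was scored for the mgt1 yeast strain after compound exposure.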

[5] = NCI Yeast Anticancer Drug Screen. Data for the rad50 strain (AID 155);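 also: 0% = growth of vehicle-only cultures of the same strain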; conditions: S. cerevisiae rad50 strain growth inhibition, stronger effect = higher value
In short: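 Compounds were tested on a yeast strain with an engineered DNA damage repair alteration; the reported value is growth inhibition normalised to vehicle treatment.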

[6] = NCI Yeast Anticancer Drug Screen. Data for the mec2-1 strain (AID 157); conditions: S. cerevisiae mec2-1 strain, stronger effect = higher value
In short: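 Growth inhibition is read against vehicle-treated controls after compound exposure of the mec2-1 yeast strain, which is defective in DNA damage repair or cell cycle control.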

[7] = NCI Yeast Anticancer Drug Screen. Data for the rad14 strain (AID 159);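 also: 0% = growth of vehicle-treated control cultures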; conditions: S. cerevisiae rad14 strain growth inhibition, stronger effect = higher value
In short: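 Compound-treated yeast with a defined DNA-repair lesion; growth inhibition normalised to vehicle-treated cultures.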

[8] = NCI Yeast Anticancer Drug Screen. Data for the sgs1 mgt1 strain (AID 161);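 also: 0% = growth of cultures given vehicle only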; conditions: S. cerevisiae sgs1 mgt1 strain, stronger effect = higher value
In short: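 This yeast growth screen uses a strain with defined DNA-repair lesions; compound-treated growth is compared with vehicle-treated growth.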

[9] = NCI Yeast Anticancer Drug Screen. Data for the CLN2oe strain (AID 163);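 also: 0% = growth of vehicle-only control cultures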; conditions: S. cerevisiae CLN2oe strain, stronger effect = higher value
In short: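 Compound-treated yeast; growth vs vehicle ctrl = % inhibition. Genetically altered strain (cell-cycle control).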

[10] = NCI Yeast Anticancer Drug Screen. Data for the cln2 rad14 strain (AID 165);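 also: 0% = growth equal to vehicle treated cultures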; conditions: S. cerevisiae cln2 rad14 strain, stronger effect = higher value
In short: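 Growth inhibition, relative to vehicle-treated controls, is the read-out. The test organism is a yeast strain with defined genetic alterations, cln2 rad14.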

[11] = NCI Yeast Anticancer Drug Screen. Data for the bub3 strain (AID 167); conditions: S. cerevisiae bub3 mutant strain, stronger effect = higher value
In short: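 Growth of a checkpoint-deficient yeast mutant is measured after compound exposure. Values represent inhibition relative to vehicle.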

[12] = NCI Yeast Anticancer Drug Screen. Data for the wt2 strain (AID 169);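 also: 0% = growth of vehicle-treated yeast cultures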; conditions: S. cerevisiae wt2 strain growth inhibition, stronger effect = higher value
In short: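 Compound exposure of yeast; growth compared with vehicle controls; inhibition reported.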

[13] = NCI Yeast Anticancer Drug Screen. Data for the mlh1 strain (AID 171);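 also: 0% = growth of vehicle-treated control cultures of the same strain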; conditions: S. cerevisiae mlh1 strain growth inhibition, stronger effect = higher value
In short: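 Compounds are applied to a genetically altered yeast strain, and its growth is compared with that of vehicle-treated cultures to give percent inhibition.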

[14] = NCI Yeast Anticancer Drug Screen. Data for the mlh1 rad18 strain (AID 175); conditions: S. cerevisiae mlh1 rad18 strain growth inhibition, stronger effect = higher value
In short: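 Cells of a genetically altered yeast strain, deficient in DNA damage repair, were treated with compound. Their growth was then compared with that of vehicle-treated cultures to give inhibition.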

[15] = NCI Yeast Anticancer Drug Screen. Data for the rad18 strain (AID 177); conditions: S. cerevisiae rad18 mutant growth inhibition, stronger effect = higher value
In short: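 Compounds are applied to a repair-deficient yeast strain, and growth is compared with that of vehicle-treated cultures to give percent inhibition.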

[16] = NCI Yeast Anticancer Drug Screen. Data for the sgs1 strain (AID 173);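 also: 0% = growth of vehicle-only control cultures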; conditions: S. cerevisiae sgs1 mutant, stronger effect = higher value
In short: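 Compounds applied to genetically altered yeast; growth compared with vehicle-treated cultures to give % inhibition.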

[17] = at 5.0 µM (retest, dose inferred, filed as 0.5)
[18] = at 50.0 µM (retest, dose inferred, filed as 5.0)

Measured: growth inhibition

O=C(NCCCCCCCN1CCCCCCC1)C(C1CCCCC1)C1CCCCC1
active: [1]; at 11.0 µM 89% | [1]; at 33.0 µM 98% | [1]; at 100.0 µM 99% | [2]; at 33.0 µM 97% | [2]; at 100.0 µM 98% | [4]; at 3.7 µM 83% | [4]; at 11.0 µM 97% | [4]; at 33.0 µM 98% | [4]; at 100.0 µM 99% | [5]; at 11.0 µM 81% | [5]; at 33.0 µM 98% | [5]; [18] 99% | [5]; at 50.0 µM 99.3% | [5]; at 100.0 µM 98% | [6]; at 11.0 µM 85% | [6]; at 33.0 µM 98% | [6]; [18] 97% | [6]; at 50.0 µM 94.2% | [6]; at 100.0 µM 99% | [7]; at 1.2 µM 72% | [7]; at 3.7 µM 75% | [7]; at 11.0 µM 97% | [7]; at 33.0 µM 99% | [7]; at 100.0 µM 99% | [8]; [18] 98% | [8]; at 50.0 µM 99% | [9]; at 11.0 µM 92% | [9]; at 33.0 µM 97% | [9]; at 100.0 µM 98% | [10]; [18] 98% | [10]; at 50.0 µM 96.5% | [11]; at 11.0 µM 95% | [11]; at 33.0 µM 97% | [11]; [18] 99% | [11]; at 50.0 µM 99% | [11]; at 100.0 µM 98% | [12]; at 11.0 µM 95% | [12]; at 33.0 µM 98% | [12]; at 100.0 µM 99% | [13]; at 11.0 µM 95% | [13]; at 33.0 µM 98% | [13]; at 100.0 µM 99% | [14]; [18] 98% | [14]; at 50.0 µM 99.2% | [15]; at 11.0 µM 92% | [15]; at 33.0 µM 97% | [15]; at 100.0 µM 98%
inactive: [1]; at 1.2 µM 40% | [1]; at 3.7 µM 52% | [2]; at 1.2 µM 18% | [2]; at 3.7 µM 26% | [2]; at 11.0 µM 61% | [3]; at 1.2 µM 0% | [3]; at 3.7 µM -1% | [3]; at 11.0 µM 4% | [3]; at 33.0 µM 16% | [3]; at 100.0 µM 41% | [4]; at 1.2 µM 64% | [5]; at 1.2 µM 41% | [5]; at 3.7 µM 45% | [5]; [17] 35% | [6]; at 1.2 µM 43% | [6]; at 3.7 µM 39% | [6]; [17] 29% | [8]; [17] 36% | [9]; at 1.2 µM 53% | [9]; at 3.7 µM 65% | [10]; [17] 62% | [11]; at 1.2 µM 65% | [11]; at 3.7 µM 66% | [11]; [17] 27% | [12]; at 1.2 µM 37% | [12]; at 3.7 µM 56% | [13]; at 1.2 µM 44% | [13]; at 3.7 µM 48% | [14]; [17] 17% | [15]; at 1.2 µM 51% | [15]; at 3.7 µM 64%

Nc1ccc2c(c1)C(=O)c1cccc(N)c1C2=O
inactive: [1]; at 1.2 µM 6% | [1]; at 3.7 µM 38% | [2]; at 1.2 µM -1% | [2]; at 3.7 µM 6% | [2]; at 11.0 µM 24% | [2]; at 33.0 µM 49% | [2]; at 100.0 µM 61% | [3]; at 1.2 µM 9% | [3]; at 3.7 µM 50% | [4]; at 1.2 µM -1% | [4]; at 3.7 µM 4% | [4]; at 11.0 µM 21% | [4]; at 33.0 µM 63% | [5]; at 1.2 µM 10% | [5]; at 3.7 µM 45% | [5]; [17] 51% | [6]; at 1.2 µM 4% | [6]; at 3.7 µM 16% | [6]; [17] 17% | [6]; at 11.0 µM 38% | [6]; at 33.0 µM 64% | [6]; [18] 68% | [6]; at 50.0 µM 53.9% | [7]; at 1.2 µM 5% | [7]; at 3.7 µM 11% | [7]; at 11.0 µM 29% | [7]; at 33.0 µM 57% | [8]; [17] -9% | [8]; [18] 66% | [8]; at 50.0 µM 42.9% | [9]; at 1.2 µM -2% | [9]; at 3.7 µM 3% | [9]; at 11.0 µM 19% | [9]; at 33.0 µM 37% | [9]; at 100.0 µM 48% | [10]; [17] 8% | [10]; at 50.0 µM 54.6% | [11]; at 1.2 µM -1% | [11]; at 3.7 µM 2% | [11]; [17] 6% | [11]; at 11.0 µM 25% | [11]; at 50.0 µM 57.1% | [12]; at 1.2 µM -2% | [12]; at 3.7 µM 11% | [12]; at 11.0 µM 19% | [12]; at 33.0 µM 56% | [16]; at 1.2 µM -4% | [16]; at 3.7 µM 3% | [16]; at 11.0 µM 37% | [14]; [17] 18% | [15]; at 1.2 µM 5% | [15]; at 3.7 µM 39%
active: [1]; at 11.0 µM 89% | [1]; at 33.0 µM 93% | [1]; at 100.0 µM 92% | [3]; at 11.0 µM 92% | [3]; at 33.0 µM 97% | [3]; at 100.0 µM 92% | [4]; at 100.0 µM 81% | [5]; at 11.0 µM 92% | [5]; at 33.0 µM 95% | [5]; [18] 93% | [5]; at 50.0 µM 89.8% | [5]; at 100.0 µM 93% | [6]; at 100.0 µM 82% | [7]; at 100.0 µM 88% | [10]; [18] 77% | [11]; at 33.0 µM 72% | [11]; [18] 89% | [11]; at 100.0 µM 87% | [12]; at 100.0 µM 72% | [16]; at 33.0 µM 79% | [16]; at 100.0 µM 85% | [14]; [18] 93% | [14]; at 50.0 µM 72.5% | [15]; at 11.0 µM 91% | [15]; at 33.0 µM 97% | [15]; at 100.0 µM 93%
